Source: PubChem BioAssay (NCI)
This is part of a sample that, as a whole, favours compounds with a hit. Of some 83,000 tested, about 20% had one in any assay.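 Growth was measured after 48 h exposure to one concentration of compound in 96-well plates. Values under 10 count as active.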 Active and inactive are the calls of the source.

Tests used:
Assay in all cases: NCI-60 one-dose screen, 48 h (100 = growth as untreated, 0 = no growth, -100 = all killed)
Conditions in all cases: 10 µM
NCI-H23 lung = system: NCI-H23 lung
NCI-H226 lung = system: NCI-H226 lung
NCI-H322M lung = system: NCI-H322M lung
HOP-62 NSCLC = system: HOP-62 NSCLC
NCI-H460 lung = system: NCI-H460 lung
HOP-92 NSCLC = system: HOP-92 NSCLC
NCI-H522 lung = system: NCI-H522 lung
A549/ATCC NSCLC = system: A549/ATCC NSCLC
786-0 renal = system: 786-0 renal
COLO 205 colon = system: COLO 205 colon

Measured: growth

O/N=C1\CCC2CCCCC2C1 (stereo not given)
inactive: NCI-H23 lung 103% | NCI-H226 lung 103% | NCI-H322M lung 106% | HOP-62 NSCLC 108% | NCI-H460 lung 103% | HOP-92 NSCLC 82.9% | NCI-H522 lung 93.4% | A549/ATCC NSCLC 96.6% | 786-0 renal 105% | COLO 205 colon 114%

COc1ccc(/C(=C/c2cc(OC)c(OC)cc2[N+](=O)[O-])C(=O)O)cc1
inactive: NCI-H23 lung 103% | NCI-H226 lung 101% | NCI-H322M lung 118% | HOP-62 NSCLC 94.1% | NCI-H460 lung 110% | HOP-92 NSCLC 97.2% | NCI-H522 lung 107% | A549/ATCC NSCLC 108% | 786-0 renal 106% | COLO 205 colon 127%

CC(C)(C)c1ccc(OCCCCCCN2CCNCC2)cc1
inactive: NCI-H23 lung 61.5% | NCI-H226 lung 73.4% | NCI-H322M lung 85.1% | HOP-62 NSCLC 67.8% | NCI-H460 lung 35.4% | HOP-92 NSCLC 16.8% | NCI-H522 lung 66.2% | A549/ATCC NSCLC 55.1%
active: 786-0 renal -50.7% | COLO 205 colon -66.7%

COc1ccc(C2C=C(c3ccc(Cl)cc3)N=C3SC=CN32)c(Br)c1 (stereo not given)
inactive: NCI-H23 lung 71.6% | NCI-H226 lung 81.4% | NCI-H322M lung 112% | HOP-62 NSCLC 87.3% | NCI-H460 lung 76.7% | HOP-92 NSCLC 76.2% | NCI-H522 lung 65.5% | A549/ATCC NSCLC 56.8% | 786-0 renal 89.6% | COLO 205 colon 70.4%
